Reference: PubChem BioAssay AID588683 (Broad Institute, 2011)
Potency and affinity values are given separately. The source made the active and inactive calls. How the calls were made is not given here.

molecular target: Kelch-like ECH-associated protein 1 (Homo sapiens) + Nuclear factor erythroid 2-related factor 2 (Homo sapiens) (UniProt Q14145+Q16236); experiment: Keap1-Nrf2 protein-protein interaction inhibitors, dose response, biochemical, fluorescence polarization, cherry-picked samples (AID 588683); details: Keap1/Nrf2 peptide fluorescence polarization, plate reader; series mostly up to 26 µM;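 further: Kelch domain of Keap1 binding a fluorescein-labelled 9mer Nrf2 peptide; more negative means stronger inhibition of peptide binding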
Sequence (Q14145 whole entry, looked up, the tested form may be a part): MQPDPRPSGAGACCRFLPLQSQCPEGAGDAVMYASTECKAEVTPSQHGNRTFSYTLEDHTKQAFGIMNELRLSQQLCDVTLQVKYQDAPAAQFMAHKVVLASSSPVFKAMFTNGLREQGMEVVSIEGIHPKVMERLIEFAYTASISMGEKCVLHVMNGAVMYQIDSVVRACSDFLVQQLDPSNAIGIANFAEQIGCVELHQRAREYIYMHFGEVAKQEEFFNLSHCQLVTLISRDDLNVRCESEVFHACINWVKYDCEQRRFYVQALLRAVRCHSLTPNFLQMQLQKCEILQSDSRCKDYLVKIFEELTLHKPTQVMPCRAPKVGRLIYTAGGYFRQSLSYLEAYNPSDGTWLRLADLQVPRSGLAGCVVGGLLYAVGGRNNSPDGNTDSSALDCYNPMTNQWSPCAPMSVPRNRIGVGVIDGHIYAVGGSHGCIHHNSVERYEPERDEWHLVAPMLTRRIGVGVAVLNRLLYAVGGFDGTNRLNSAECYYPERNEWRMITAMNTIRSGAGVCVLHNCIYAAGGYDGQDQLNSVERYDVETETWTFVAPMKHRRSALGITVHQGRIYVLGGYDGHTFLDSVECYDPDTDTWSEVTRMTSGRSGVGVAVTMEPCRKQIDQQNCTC
Sequence (Q16236 whole entry, looked up, the tested form may be a part): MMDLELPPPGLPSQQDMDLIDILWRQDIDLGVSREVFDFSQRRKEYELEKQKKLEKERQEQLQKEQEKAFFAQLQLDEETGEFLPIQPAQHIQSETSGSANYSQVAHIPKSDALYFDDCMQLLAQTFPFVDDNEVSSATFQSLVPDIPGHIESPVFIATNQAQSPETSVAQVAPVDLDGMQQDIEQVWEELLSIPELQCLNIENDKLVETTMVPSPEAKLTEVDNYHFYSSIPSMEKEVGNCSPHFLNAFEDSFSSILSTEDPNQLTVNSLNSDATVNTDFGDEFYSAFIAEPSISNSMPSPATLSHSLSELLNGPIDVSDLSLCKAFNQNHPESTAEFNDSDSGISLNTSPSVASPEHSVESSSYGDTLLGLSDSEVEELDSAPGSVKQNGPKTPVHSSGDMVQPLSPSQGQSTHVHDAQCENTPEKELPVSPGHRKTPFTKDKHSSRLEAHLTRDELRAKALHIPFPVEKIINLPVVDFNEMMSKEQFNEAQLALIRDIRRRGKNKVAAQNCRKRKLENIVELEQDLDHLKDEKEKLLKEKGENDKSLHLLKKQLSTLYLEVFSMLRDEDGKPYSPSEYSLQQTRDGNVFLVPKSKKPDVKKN

outcome, inactive:
O=[N+]([O-])c1cncc([N+](=O)[O-])c1Nc1cccc(O)c1, CC1CCN(c2ccc3c(c2)S(=O)(=O)c2ccccc2C3=O)CC1, CCCCCCOC(=O)C(C#N)c1nc2ccccc2nc1N1CCOCC1 (stereo not drawn), CCC(C(=O)NC1C(=O)N2C(C(=O)O)=C(CSc3nnc(C)s3)CSC12)c1ccccc1 (stereo not drawn), COc1cccc(NC(=O)CN(C)CC(=O)NCc2ccco2)c1, Oc1[nH]c2ccccc2c1N=Nc1ccccc1F, Cc1snc(S(=O)(=O)/C(C#N)=N/Nc2cccc(C(F)(F)F)c2)c1C#N, O=C(/C=C/c1ccccc1Cl)NCCCn1ccnc1, O=C(CCN1C(=O)/C(=C/c2ccco2)SC1=S)Nc1ccc(O)cc1C(=O)O, O=c1[nH]c(=S)[nH]c2c1C(c1ccc(Br)cc1)c1c([nH]c(=S)[nH]c1=O)O2, COc1ccc(NC(=O)Cc2ccsc2)cc1S(=O)(=O)N1CCOCC1, CCCCC1OC23CCCCC2C(C#N)(C(=N)O3)C1(C#N)C#N (stereo not drawn), Cc1nc(-c2ccc(S(=O)(=O)N3CCCN(CCc4ccccc4)CC3)s2)cs1, CC(Sc1nc2ccccc2s1)C(=O)Nc1nnc(C(C)C)s1 (stereo not drawn), COc1ccc(N(Cc2ccccc2)S(=O)(=O)c2cccc(C(=O)Nc3ncccc3C)c2)cc1, C=CCOc1ccc(CNc2ccc(NC(=O)CC(C)C)cc2)cc1OC, Nc1cccc2cc(S(=O)(=O)O)ccc12, N/C(Cc1cccc2ccccc12)=N\O, C=CCOc1ccc(C=NNc2ccc(S(=O)(=O)Nc3ccccc3C(=O)O)cc2[N+](=O)[O-])cc1OC, O=C1C=CC(=O)c2c(O)c(N3CCN(CCOCCO)CC3)c(Br)c(O)c21, O=C(COC(=O)c1cccnc1Cl)Nc1ccc(N2CCCCC2)cc1, O=C(CCCN1C(=O)/C(=C\c2ccco2)SC1=S)Nc1ccc(O)cc1C(=O)O, Oc1cc(NCCN2CCOCC2)cc2cccnc12, c1ccc(Nc2nc3ccccc3n3nnnc23)cc1, COc1cc(/C=C/C(=O)OCC(=O)c2ccc3c(c2)NC(=O)CO3)ccc1OC(F)F, C=CCOc1ccc(C2OC34CCCCC3C(C#N)(C#N)C2(C#N)C(=N)O4)cc1 (stereo not drawn), O=C(NNC(=O)c1ccc(Br)o1)c1csc(N2CCOCC2)n1, Cc1cccc(C)c1NC(=O)CSc1nnc(-c2ccco2)c(-c2ccco2)n1, O=[N+]([O-])c1cc(C(F)(F)F)ccc1NC1CCN(Cc2ccccc2)CC1, NC(=O)COc1ccc(NC(=O)CC23CC4CC(CC(C4)C2)C3)cc1, O=C(NC1(O)C(=O)c2ccccc2C1=O)c1c(Cl)cccc1Cl, CN(CC(=O)Nc1cc(C(F)(F)F)ccc1-n1cncn1)Cc1ccccc1N1CCOCC1, Cc1cccc(NC(=O)CCN2CCCCC2)c1, CN(C)CCN(C)Cc1c2ccccc2c(CN(C)CCN(C)C)c2ccccc12, COc1cc(NC(=O)CSc2nc3cc(C)ccc3cc2C)c(C(=O)O)cc1OC, C=CCn1c(=O)/c(=C/c2ccsc2)s/c1=C(\C#N)C(=O)NCCN1CCOCC1, Cc1cc[n+](-c2[nH]c(=O)sc2/C=N/NC([S-])=Nc2ccccc2)cc1, CCOC(=O)C1=C(CSc2nc3c(cc2C#N)CN(C)CC3)OC(N)=C(C#N)C1c1ccncc1 (stereo not drawn)
